Tau filament bind: binds recombinant human tau filaments | P10636 | recombinant tau filaments, thioflavin S fluorescence, 15 h; filaments grown with octadecylsulfate alongside compound | Potency, µM (titrated, usually from 57.1 µM), without a hit: at the top dose activity change, negative = inhibition | 71,000 tested, 2% active;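 also: % is scaled to controls: 0 for no effect and ±100 for the full control effect; actives lower thioflavin S fluorescence by blocking filaments or displacing dye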
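Recombinant tau protein (human, 1 uM final) plus 30 uM ODS in HEPES pH 7.4 with NaCl, DTT and thioflavine S. Compound present from the start; fluorescence at 510 nm after 15 h, 37 C.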
Bst PK mod: modulators of Bacillus stearothermophilus pyruvate kinase | AID 361 | Potency, µM | 51,000 tested, 1.2% active | purified pyruvate kinase, luminescence ATP production; ribose 5-phosphate activator present at AC10; in the data active = potency below about 11 µM; inconclusive = mostly about 12 µM to 25 µM;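 the screen sought inhibitors and activators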;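 also: scaled between full activation by ribose 5 phosphate and full inhibition by luteolin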
FLuc inh: firefly luciferase inhibition | P08659 | purified firefly luciferase, luminescence, 8 min | Potency, µM (titrated, usually from 57.1 µM), for inactives: top-dose activity change, negative = inhibition, hits mostly inhibitors | 72,000 tested, 2.2% active | AID 411; also: % is scaled to controls: 0 for no effect and ±100 for the full control effect; nearly all actives have a fitted effect of over 40% in size
Target sequence (P08659 whole entry, looked up): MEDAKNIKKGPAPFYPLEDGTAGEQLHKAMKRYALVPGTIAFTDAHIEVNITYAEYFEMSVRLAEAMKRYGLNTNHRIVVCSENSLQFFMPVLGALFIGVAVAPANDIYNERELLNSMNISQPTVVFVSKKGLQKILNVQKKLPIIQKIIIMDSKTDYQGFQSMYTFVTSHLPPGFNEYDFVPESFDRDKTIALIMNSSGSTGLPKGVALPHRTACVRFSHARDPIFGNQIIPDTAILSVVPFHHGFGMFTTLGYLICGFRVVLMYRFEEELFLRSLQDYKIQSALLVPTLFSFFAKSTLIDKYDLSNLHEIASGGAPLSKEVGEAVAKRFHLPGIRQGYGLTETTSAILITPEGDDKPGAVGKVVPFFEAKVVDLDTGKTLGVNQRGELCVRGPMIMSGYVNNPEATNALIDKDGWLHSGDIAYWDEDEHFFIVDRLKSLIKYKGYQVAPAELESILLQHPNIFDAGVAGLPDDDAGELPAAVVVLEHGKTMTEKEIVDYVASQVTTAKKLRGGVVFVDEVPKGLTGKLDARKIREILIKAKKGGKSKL
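Titration-based qHTS; buffer 50 mM imidazole pH 7.2, 50 mM KCl, 7 mM MgCl2, 10 uM ATP, 0.01% Tween 20, 0.05% BSA; luciferase/luciferin detector mix added after compound; 8 min, ambient; luminescence.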
ALOX15 inhib: blocks human 15-lipoxygenase activity | 74,000 tested, 1.4% active | Potency, µM (highest dose often 57.1 µM), inactives show at the highest dose activity change, negative = inhibition, actives largely listed as inhibitors | purified 15hLO-1, xylenol orange hydroperoxide absorbance | P16050; also: % is scaled to controls: 0 for no effect and ±100 for the full control effect; nearly all actives have a fitted effect of over 55% in size
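Inhibition is scored from a chromogenic endpoint. After 15 min enzyme-compound contact, arachidonic acid (50 uM final) reacts 6 min with 40 nM 15hLO-1 at room temperature, then Fe-XO reagent is added for 30 min and absorbance ratio recorded.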
TSHR ag: TSH receptor (human) agonism; HEK293-CNG-TSHR cells (CNG channel as cAMP sensor), membrane potential dye, cAMP; Potency, µM (highest dose often 57.1 µM), for inactives: top-dose activation, actives largely listed as activators; 73,000 tested, 0.48% active; AID 926; active = well fitted activation curve with a large enough effect in the main read-out, with a control signal flat, not every such curve was filed as active; inconclusive = small, poorly fitted or top-dose-only effect, or a change in a side signal; inactive = no such curve, though single readings can be large or run the other way; % of control where 0% means no effect;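 also: the control signal comes from parental cells without the receptor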
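HEK 293 cells stably expressing TSHR and a modified CNG channel, with CNG-only parental cells as counterscreen, were preloaded 60 min at room temperature with membrane potential dye containing 100 uM RO 20-1724. Compound exposure was 30 min, and depolarization was read as fluorescence at 590 nm.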
HEK293 cAMP cs: raises cAMP in parental HEK293 cells, TSHR agonist counter-screen; parental HEK293 CNG cAMP sensor, membrane potential fluorescence; Potency, µM (series often up to 57.1 µM), inactives show at the top dose activation, usual class: activators; 73,000 tested, 2.5% active; AID 938; also: % of control where 0% means no effect; nearly all actives have a fitted effect of over 55% in size
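Parental HEK 293 cells stably expressing a cAMP-gated CNG channel were loaded with membrane potential dye containing 100 uM RO 20-1724 for 60 min. Compound added for 30 min; depolarization read as fluorescence intensity at 590 nm.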
* marks the source's active call; other numbers are inactive results; i = inactive; ? = inconclusive; . = no result shown; [ ] = another dose, or the depositor's remark. The list is not random: actives were taken first. Their share in the collection is about 7.8%. Unless noted, calls follow the shape of the dose curve; as a rule, active = well fitted curve in the direction sought with a large enough effect; inconclusive = small, poorly fitted or top-dose-only effect, or another doubt; inactive = no such curve, though single readings can be large; an effect the other way counts as inactive or inconclusive. Potency is read from the fitted curve at half-maximal effect.

SMILES	Tau filament bind	Bst PK mod	FLuc inh	ALOX15 inhib	TSHR ag	HEK293 cAMP cs
c1ccc(Cn2c(-c3ccco3)nc3nc4ccccc4nc32)cc1	7.9µM*	>57	-25%	-18%	8%	19%
CCc1cc(C(=O)Cc2ccc(F)cc2)c(O)cc1O	-13%	.	0%	?	6%	14%
Nc1ncnc2c1c(-c1ccc(Oc3ccccc3)cc1)cn2C1CCCC1	25%	.	-3%	-8%	14%	12%
O=C(Nc1cccnc1)Nc1ccc2c(c1)OCO2	-4%	.	16µM*	0%	2%	-3%
O=C1C(Cl)=C(N2CCCCC2)C(=O)N1c1ccccc1	-4%	.	-2%	16µM*	28%	21%
CCC(c1nnnn1Cc1cccs1)N1CCN(C2CCCC2)CC1 (stereo not drawn)	2%	>57	1%	-13%	?	5µM*
CCC(C)(C)NC(=O)C(c1ccncc1)N(Cc1cccs1)C(=O)Cn1nnc2ccccc21 (stereo not drawn)	2%	>57	0%	9%	?	20µM*
COc1cc(C)c(C(C)C)cc1S(=O)(=O)NCCCn1ccnc1	-2%	>57	-1%	17%	5%	11%
Cn1cccc1Cc1nnc(SCC(=O)NCC2CCCO2)n1CCc1ccccc1 (stereo not drawn)	-16%	>57	1%	-13%	1%	5%
Nc1nc(SCc2ccccc2Cl)cc(C(=O)O)n1	4%[11.4 µM]	.	2%[11.4 µM]	29%[11.4 µM]	4%[11.4 µM]	19%[11.4 µM]
COc1ccc(CN(C(=O)CNC(=O)c2ccco2)C(C(=O)NC2CCCC2)c2ccco2)cc1 (stereo not drawn)	-10%	>57	-3%	-3%	10%	27%
NC(=O)CN1CCN(C(=O)NC2CCCCC2)CC1	4%	.	2%	9%	?	25µM*
COc1cccc(-c2cc(C(=O)N3CCN(c4ncccn4)CC3)c3ccccc3n2)c1	-3%	.	6.3µM*	-8%	.	25%
CC(=O)c1sc2nc(-c3cccs3)cc(C(F)(F)F)c2c1N	127%	>57	5%	-29%	-1%	1%
O=C(NCCCn1ccnc1)c1cn(-c2ccccc2)nc1-c1ccccc1	-5%	.	13µM*	18%	-1%	22%
CNc1ccccc1-c1nc2ccccc2n(C)c1=O	.	>26	1%[25.5 µM]	.	.	.
Cc1occc1-c1nnc(SCC(=O)Nc2ccccc2-c2ccccc2)n1C	20%	>57	2%	7%	7%	17%
O=c1c(-c2cc(F)cc(F)c2)nc2cncnc2n1Cc1ccccc1	32µM*	.	0%[11.4 µM]	11%	-2%	-5%
Cc1ccc2oc(-c3ccc(NC(=O)c4cccnc4)cc3)nc2c1	134%	.	-11%	-2%	2%	2%
COc1ccc2c(=O)c3c(=O)n(Cc4ccco4)c(-c4ccccc4)nc3oc2c1	2.5µM*	>57	2%	-2%	18%	9%
O=C(c1ccncc1)N1CCC[C@@]2(CCN(C(c3ccccc3)c3ccccc3)C2)C1	2%	.	-1%[11.4 µM]	-7%	?	4µM*
CCCCOC(=O)C(C#N)c1nc2ccccc2nc1N1CCOCC1 (stereo not drawn)	4µM*	>57	1%	-22%	.	25%
OCC1OC(c2ccc3c(c2)OCO3)C=CC1Oc1ccc(C2CCCC2)cc1 (stereo not drawn)	.	.	.	-13%[11.4 µM]	5%[11.4 µM]	6%[11.4 µM]
COc1ncc2nc(-c3ccc(Cl)cc3)c(=O)n(Cc3cccs3)c2n1	-2%	.	-2%[11.4 µM]	-17%	6%	9%
CCCCCC1C(=O)CCC1CC(=O)OC (stereo not drawn)	.	.	.	-3%	.	.
CCn1c(=O)cc(OCC(=O)Nc2ccccc2N2CCN(C)CC2)c2ccccc21	37%	.	2%	1%	8%	-4%
Cc1ccc(-c2cn3c(n2)CCCC3)cc1	7%	>57	-1%	11%	18%	20%
FC(F)C(F)(F)C1=CC(c2ccccc2)=NCCN1	13µM*	.	2%	10%	7%	17%
